ELG1 repair inh = inhibitors of ELG1-dependent DNA repair in HEK293T cells. HEK293T ELG1-luciferase reporter, luminescence, 16 h; DNA damage induced by 5-fluorouridine. Potency, µM (series often up to 46.1 µM), without a hit: at the highest dose activity change, negative = inhibition, hits mostly inhibitors. hit rate 2.3% among 330,000; further: on the % scale 0 is the no-effect control and ±100 the full control effect; nearly all actives have a fitted effect of over 55% in size
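Step one: seed 2,000 cells per well. Step two: pin-transfer compound or DMSO alongside 5-fluorouridine. Step three: incubate 16 hr, 37 °C, 5% CO2. Step four: add ONE-Glo, wait 30 min, read luminescence.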
NPC1 promoter act = NPC1 promoter activation | Huh7 NPC1 promoter luciferase reporter, 24 h | Potency, µM (series often up to 9.22 µM), for inactives: at the highest dose activation, hits mostly activators | hit rate 2.4% among 320,000; further: % of control where 0% means no effect; nearly all actives have a fitted effect of over 60% in size
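Readout is luciferase luminescence, reflecting NPC1 promoter activation in stably transfected Huh7 cells after 24 h compound exposure at 37 °C in reduced-serum medium with 10% FBS.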
ELG1 genotoxic = genotoxicity induction in ELG1-luciferase HEK293T cells | HEK293T ELG1-luciferase reporter, luminescence, 16 h | Potency, µM (highest dose often 46 µM), for inactives: at the top dose activity change, positive = activation, most hits filed as activators | hit rate 1.3% among 330,000 | AID 504466; further: % of control where 0% means no effect; nearly all actives have a fitted effect of over 60% in size
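Luminescence read-out: rising ELG1-luciferase signal, reflecting elevated ELG1 protein under genetic stress, flags genotoxic compounds. Cells were treated for 16 hr at 37 °C before ONE-Glo detection.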
FLuc modulator = counter-screen for miR-21 project: firefly luciferase inhibitors or activators; purified FLuc, Km substrates, luminescence inhibition; AID 588342; Potency, µM (highest dose often 57.5 µM), for the others: at the highest dose activity change, negative = inhibition, most hits filed as inhibitors; hit rate 6.9% among 360,000; P08659;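 further: plate controls were vehicle for no effect and reference inhibitor for full effect; nearly all actives have a fitted effect of over 55% in size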
Target sequence (P08659 whole entry, looked up): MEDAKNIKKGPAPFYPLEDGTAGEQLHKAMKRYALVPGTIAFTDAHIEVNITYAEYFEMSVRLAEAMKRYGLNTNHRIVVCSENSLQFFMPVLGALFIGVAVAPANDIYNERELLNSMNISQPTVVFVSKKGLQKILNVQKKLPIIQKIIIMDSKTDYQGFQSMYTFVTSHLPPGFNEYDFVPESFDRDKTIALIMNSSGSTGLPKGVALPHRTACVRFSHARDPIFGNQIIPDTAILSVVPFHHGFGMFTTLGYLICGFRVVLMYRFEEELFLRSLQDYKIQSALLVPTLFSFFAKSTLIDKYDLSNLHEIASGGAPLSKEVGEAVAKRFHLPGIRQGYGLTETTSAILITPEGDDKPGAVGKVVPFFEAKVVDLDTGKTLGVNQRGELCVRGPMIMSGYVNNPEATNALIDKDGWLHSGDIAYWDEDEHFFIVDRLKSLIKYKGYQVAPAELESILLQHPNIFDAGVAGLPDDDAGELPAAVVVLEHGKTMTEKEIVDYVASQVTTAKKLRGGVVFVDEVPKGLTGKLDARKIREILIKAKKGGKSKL
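Purified P. pyralis luciferase (10nM final) with 10uM D-luciferin and 10uM ATP (Km levels) in 50mM Tris acetate pH 7.5, 10mM Mg acetate, 0.01% Tween-20, 0.05% BSA; qHTS 6-point titration, ~60 µM downward; luminescence read.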
SMN2 splice enh = increases expression of the SMN2 splice variant | AID 1458 | HEK293 SMN2-luciferase splicing reporter, luminescence, 30-36 h | Potency, µM (doses to about 46.1 µM), without a hit: top-dose activity change, positive = activation, most hits filed as activators | hit rate 2.8% among 210,000; further: % of control where 0% means no effect; nearly all actives have a fitted effect of over 55% in size
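HEK293 cells carry an SMN2 […]–luciferase reporter in which exon 7 inclusion puts luciferase in frame. Cells were plated 10-12 h before compound addition, then incubated 30-36 h at 37C. ONE-Glo luminescence was read; sodium butyrate at 4.5 mM final served as control.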
Rab9 promoter act = Rab9 promoter activation | Potency, µM (highest dose often 9.22 µM), inactives show at the highest dose activation, negative = inhibition, hits mostly activators | hit rate 2.8% among 320,000 | Huh7 Rab9 promoter-luciferase reporter, luminescence, 24 h; further: % of control where 0% means no effect; nearly all actives have a fitted effect of over 60% in size
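Huh7 cells stably carrying Rab9 promoter–luciferase reporter, plated 1500 cells/well, compound added after 2 h and incubated 24 h at 37 °C; luciferase luminescence then read after 10 min with detection reagent.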
* hit, by the source's call; ? = inconclusive; . = no result shown; [ ] = dose if it differs, or a comment. An excerpt weighted towards active compounds, which were near 9.3% of everything screened. The call rests on the fitted dose curve; in most records, active means well fitted curve in the direction sought with a large enough effect; inconclusive means small, poorly fitted or top-dose-only effect, or another doubt; inactive means no such curve, though single readings can be large; an effect the other way counts as inactive or inconclusive. Potency means the concentration at half of the fitted maximal effect.

SMILES	ELG1 repair inh	NPC1 promoter act	ELG1 genotoxic	FLuc modulator	SMN2 splice enh	Rab9 promoter act
Cc1nn(-c2ccccn2)c(C)c1Oc1ccccc1O	-21%	1%	8%	-3%	-12%	7%
CCCCCCCCC/C(=N\O)c1ccccn1	?	?	?	17µM*	-74%	?
COc1ccc2c(c1)-c1nc(NC(=O)c3ccco3)sc1CC2	?	14%	13%	19µM*	.	19%
COc1ccc(C2NN=C(c3c[nH]c4ccccc34)C2O)cc1 (stereo not given)	?	25%	11%	?	.	23%
O=C(NC1CCCC1)C(c1ccc(F)cc1)N(Cc1ccccc1)C(=O)c1csnn1 (stereo not given)	-4%	12%	-5%	0%	.	3%
COCC(=O)N(CCc1ccc(OC)c(OC)c1)Cc1cc2cc(C)ccc2nc1Cl	16µM*	-3%	-11%	-7%	-45%	-10%
COc1cccc(N2CCN(C(=O)c3ccc4c(=O)n(CCc5ccccc5)c(=O)[nH]c4c3)CC2)c1	.	.	.	-2%	1%	.
COc1ccccc1NC(=O)C1CCCN(c2ncnc3c2nc2n3CCCCC2)C1 (stereo not given)	21µM*	0%	-10%	0%	.	0%
CCn1c(CCNC(=O)c2cccs2)nnc1SCC(=O)Nc1ccc(Cl)cc1	6%	0%	12%	17µM*	-22%	-3%
CC(=O)c1ccc(S(=O)(=O)Nc2cccc(-c3ccc(N4CCCC4)nn3)c2)cc1	.	.	.	9.5µM*	.	.
Cc1ccn2cc(CCNC(=O)C3CCCCC3)nc2c1	23%	-4%	-5%	6%	-5%	2%
Nc1ncnc2nc(SCc3ccc(Cl)cc3Cl)[nH]c12	?	-1%	3%	21µM*	-31%	1%
CCOC(=O)C1C(=O)C=C(c2ccc(C)cc2)CC1c1ccco1 (stereo not given)	17%	2%	0%	12µM*	-3%	18%
O=C(CCc1ccccc1)NNC(=O)Nc1ccccc1	5%	-2%	1%	7%	15%	-8%
Cc1cc(C(=O)O/N=C(\N)c2ccc(C(C)(C)C)cc2)no1	?	3.5µM*	10%	6µM*	.	1.8µM*
COc1ccc(-c2nn(-c3ccccc3)cc2N)cc1	?	3.5µM*	?	11µM*	14µM*	2.8µM*
CC1CCN(C(=O)COC(=O)c2ccccc2C(=O)c2ccccc2)CC1	3%	.	0%	.	.	.
O=C/C(=C\Nc1ccccn1)c1nc2ccccc2o1	11%	13%	1%	13µM*	25%	5%
COc1ccc(NC(=O)c2ccc3c(c2)n(C)c(=O)n3C)cc1	?	-5%	?	?	?	-11%
O=c1oc2ccccc2cc1-c1nc2c(s1)CCCC2	?	?	?	0.15µM*	1µM*	0.4µM*
O=C(Nc1ncc(Cc2cccc(Cl)c2)s1)c1cccs1	?	?	4%	15µM*	16%	?
Cc1ccc(Nc2nc(CSc3nnc(-c4ccccc4C)n3C)cs2)cc1	?	?	3%	1.9µM*	.	?
Cc1cc(C)cc(-n2c(C)cc(/C=N/NC(=O)c3ccncc3)c2C)c1	2%	-5%	4%	-5%	-13%	0%
Cc1ccc(NC(=O)CCCC2CCCCC2)c(O)c1	?	?	?	8.5µM*	.	?
CCOc1ccc(CNC(=O)c2cccc(NC(=O)C3=C(C)OCCS3)c2)cc1	?	4%	-5%	?	.	17%
O=[N+]([O-])c1cccc(C2CC(c3ccccc3)=NN2c2ccccc2)c1 (stereo not given)	12%	-4%	0%	?	.	5%
COc1ccc(CN2CCNC(=O)C2CC(=O)N(C)Cc2ccon2)cc1OC (stereo not given)	11%	-3%	1%	0%	.	-15%
